TGFb SMAD3 inh = qHTS for Inhibitors of TGF-b; HepG2 CAGA-GFP TGF-b/SMAD3 reporter, GFP fluorescence, 18 h; TGF-beta stimulated, 500 pg/mL final; Potency, µM (titrated, usually from 46.1 µM), for inactives: at the top dose activity, negative = inhibition, hits mostly inhibitors; actives 1.2% (n = 410,000); AID 588855, 2011; note: % is set by controls: 0 for no effect and ±100 for the full control effect; nearly all actives have a fitted effect of over 65% in size
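Read-out: total well GFP (ex488/em500-530) summed from mean per-cell fluorescence. Cells: HEPG2 CAGA-GFP, 1% FBS DMEM, 18 h at 37 degrees C with 500 pg/mL final TGF-beta. Unstimulated wells served as the full-inhibition control; stimulated DMSO wells = 0%.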
HepG2 viability = qHTS for Inhibitors of TGF-b: Cytotox Counterscreen. actives 0.76% (n = 410,000). HepG2 CAGA-GFP viability, ATP luminescence, 18 h. Potency, µM (series often up to 46.1 µM), for the others: at the top dose activity change, negative = cytotoxicity, most hits filed as cytotoxic
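HepG2 CAGA-GFP cells (1000/well, DMEM with 1% FBS) received compound, then TGF-beta at 500 pg/mL final, and were incubated 18 hours at 37 degrees C. Viability was read by CellTiter-Glo luminescence. Media-only wells were set as complete cell-killing and DMSO as no toxicity.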
HT1080 IDH1KD tx = qHTS for induction of synthetic lethality in tumor cells producing 2HG: qHTS for the HT-1080-IDH1KD cell line | HT-1080 IDH1 knockdown viability, ATP luminescence, 48 h | Potency, µM (titrated, usually from 46.1 µM), for inactives: at the top dose activity, negative = toxicity, usual class: cytotoxic | actives 2% (n = 360,000) | AID 686971, 2013;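 note: 0% = DMSO wells and -100% = cell-free medium wells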
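Assay cells: HT-1080 with IDH1 knockdown, 750 per well, RPMI/5% FBS. Exposure: 48 h at 37 °C following 2 h pre-incubation. Read: CellTiter-Glo luminescence; fitted concentration-response, curve class assigned.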
DT40 TDP1 CPT = qHTS for Inhibitors of human tyrosyl-DNA phosphodiesterase 1 (TDP1): qHTS in cells in presence of CPT; AID 686979, 2013; chicken DT40 Tdp1-/-;hTDP1 cells + 20 nM CPT, ATP luminescence, 48 h; Potency, µM (highest dose often 46.2 µM), without a hit: at the top dose activity change, negative = growth inhibition, actives largely listed as inhibitors; actives 12% (n = 420,000); note: % is set by controls: 0 for no effect and ±100 for the full control effect; nearly all actives have a fitted effect of over 55% in size
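Chicken DT40 Tdp1-/- cells stably complemented with human TDP1 were seeded at 400 cells/well in medium containing 20 nM camptothecin, exposed to pin-transferred compounds, and grown at 37 °C for at least 48 hr. Viability was read as ATP luminescence.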
HT1080-NT tox = qHTS for induction of synthetic lethality in tumor cells producing 2HG: qHTS for the HT-1080-NT fibrosarcoma cell line. actives 1.6% (n = 360,000). Potency, µM (doses to about 46.1 µM), for inactives: at the highest dose activity, negative = less viability, most hits filed as cytotoxic. HT-1080-NT fibrosarcoma viability, CellTiter-Glo ATP luminescence, 48 h;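 note: NT is the 2HG producing partner of a matched IDH1 knockdown line; 0% = DMSO-treated cells and -100% = media-only wells without cells; nearly all actives have a fitted effect of over 55% in size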
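Compounds were tested in concentration-response format on HT-1080-NT cells for 48 hours at 37 degrees C. Cell viability came from CellTiter-Glo luminescence; curves were classified by r2, response magnitude and activity.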
TDP1 cell noCPT = qHTS for Inhibitors of human tyrosyl-DNA phosphodiesterase 1 (TDP1): qHTS in cells in absence of CPT; DT40 Tdp1-/- hTDP1 cells, no CPT, ATP luminescence, 48 h; Potency, µM (series often up to 46.2 µM), inactives show at the highest dose activity change, negative = growth inhibition, hits mostly inhibitors; actives 15% (n = 420,000); note: % is set by controls: 0 for no effect and ±100 for the full control effect; nearly all actives have a fitted effect of over 55% in size
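Compound effects on proliferation are scored in DT40 Tdp1-/-;hTDP1 cells in the absence of CPT. ATP levels (CellTiter-Glo luminescence) are recorded after a ≥48 hr, 37 °C incubation.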
Starred values were filed as active, the others as inactive; ? = inconclusive; . = no result given. Hits are enriched below; roughly 17% of the tested compounds scored in any of these assays. Calls come from the whole dose curve; as a rule, active = well fitted curve in the direction sought with a large enough effect; inconclusive = small, poorly fitted or top-dose-only effect, or another doubt; inactive = no such curve, though single readings can be large; an effect the other way counts as inactive or inconclusive. Potency is the fitted concentration of half-maximal effect.

SMILES	TGFb SMAD3 inh	HepG2 viability	HT1080 IDH1KD tx	DT40 TDP1 CPT	HT1080-NT tox	TDP1 cell noCPT
CCOC(=O)c1ccc(CN(Cc2ccccc2C)S(=O)(=O)c2ccc(C(C)(C)C)cc2)cc1	1%	1%	.	?	.	18µM*
CCc1nc2ccc(C(=O)Nc3cc(-c4ccccc4)ccc3OC)cn2c1N(C)CCCc1ccccc1	5%	-33%	?	?	?	?
COc1ccccc1Nc1nn2c(=O)c3ccc(C(=O)NC4CCCCC4)cc3nc2s1	2%	-1%	.	2.3µM*	.	3.7µM*
Oc1ccc(C[C@H]2CNCCN2CC2CCCCC2)cc1	-4%	-19%	-12%	?	-1%	16µM*
CCOC(=O)C1CCCN(C(=O)c2ccc(C)c(NC(=O)c3nsc4ccccc34)c2)C1 (centres undefined)	2%	-25%	.	?	.	18µM*
CN(CC(=O)N1CCCC1)S(=O)(=O)c1ccc2ccccc2c1	-5%	2%	3%	?	2%	21µM*
Cc1ccc(NC(=O)Nc2ccccc2OCc2cc(=O)n3ccccc3n2)c(Cl)c1	-1%	3%	.	-8%	.	-20%
Cc1ccccc1CN1C(=O)c2ccccc2C1c1nnnn1Cc1ccccc1 (centres undefined)	.	.	9%	-1%	4%	-18%
CC(C1CC1)N(Cc1ccccc1)C(=S)Nc1cccc(C(F)(F)F)c1 (centres undefined)	?	-16%	-2%	?	-3%	?
O=[N+]([O-])c1cccc(NNS(=O)(=O)c2ccccc2F)c1	4%	-2%	5.8µM*	?	?	?
CCN(CC)CCCN(C(=O)c1ccco1)c1nc(-c2ccc(Cl)cc2)cs1	?	-66%	15µM*	?	23µM*	?
CCOc1ccc(NC(=O)CSC2=C(C#N)C(c3ccc4c(c3)OCO4)CC(=O)N2)cc1 (centres undefined)	14%	-6%	?	-26%	-9%	-27%
O=C(Cc1ccc(NC(=O)N2CCSc3ncccc32)cc1)NCc1ccccc1	0%	-17%	.	?	.	?
CCCSc1nc2sc3c(c2c(=O)n1-c1ccc(C)c(Cl)c1)CCN(C(C)=O)C3	-14%	-9%	.	23µM*	.	23µM*
CCOc1ccc(Nc2nc(Nc3ccc(OCC)cc3)nc(N3CCOCC3)n2)cc1	40%	-26%	.	-15%	.	-7%
CCCNC(=O)C1(C)CCCN(Cc2ccc(C)cc2)C1 (centres undefined)	28%	6%	2%	-29%	19%	?
Cc1ccc(Nc2ccc(C(=O)N3CCCC3)cn2)c(C)c1	-10%	-10%	9%	?	15%	26µM*
O=C(Nc1ncc(Cc2ccccc2Cl)s1)C1=NCCN1	-8%	-5%	?	21µM*	?	?
O=C(CN1C(=O)COc2ccc(S(=O)(=O)N3CCCC3)cc21)NCc1ccccn1	-1%	-14%	15%	13%	-3%	-6%

Screens: PubChem, National Center for Advancing Translational Sciences (NCATS)
